Measurements as given in the supplement of paper PMC8728848.
The entries come from a sample that favours the strongest signals as a whole.

Columns and labels:
Test in all cases: glycan array binding signal (z-score within array); higher = stronger binding
Conditions in all cases: glycan notation: IUPAC condensed, linker removed
[1] = biological target: Fuc(a1-2)Gal(b1-3)GlcNAc(b1-2)Man(a1-3)[Fuc(a1-2)Gal(b1-3)GlcNAc(b1-2)Man(a1-6)]Man(b1-4)GlcNAc(b1-4)GlcNAc
Outline: (§1)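 The binding signal is a Z-score computed within each array. Data were drawn from 3228 arrays in the Consortium for Functional Glycomics database, restricted to those with a known protein sequence. Scores were averaged over arrays of the same protein sequence at different concentrations or buffers, and over linkers, and negative values can be taken as non-binding.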

[2] = biological target: Fuc(a1-2)Gal(b1-3)GlcNAc(b1-3)GalNAc
Outline: as §1

[3] = biological target: Fuc(a1-2)Gal(b1-4)GlcNAc(b1-2)[Fuc(a1-2)Gal(b1-4)GlcNAc(b1-4)]Man(a1-3)[Fuc(a1-2)Gal(b1-4)GlcNAc(b1-2)Man(a1-6)]Man(b1-4)GlcNAc(b1-4)GlcNAc
Outline: as §1

[4] = biological target: Fuc(a1-2)Gal(b1-4)GlcNAc(b1-3)Gal(b1-4)GlcNAc(b1-3)Gal(b1-4)GlcNAc
Outline: as §1

[5] = biological target: Fuc(a1-2)[Gal(a1-3)]Gal(b1-4)GlcNAc(b1-3)[Fuc(a1-2)[Gal(a1-3)]Gal(b1-4)GlcNAc(b1-6)]GalNAc
Outline: as §1

[6] = biological target: Fuc(a1-2)[Gal(a1-3)]Gal(b1-4)[Fuc(a1-3)]GlcNAc
Outline: as §1

[7] = biological target: Fuc(a1-2)[GalNAc(a1-3)]Gal(b1-4)GlcNAc(b1-2)Man(a1-3)[Fuc(a1-2)[GalNAc(a1-3)]Gal(b1-4)GlcNAc(b1-2)Man(a1-6)]Man(b1-4)GlcNAc(b1-4)GlcNAc
Outline: as §1

[8] = biological target: Fuc(a1-3)[Gal(b1-4)]Glc6S
Outline: as §1

[9] = biological target: Fuc(a1-3)[Gal(b1-4)]GlcNAc(b1-3)GalNAc
Outline: as §1

Fuc(a1-4)GlcNAc = biological target: Fuc(a1-4)GlcNAc
Outline: as §1

Gal(a1-3)Gal(b1-3)GlcNAc = biological target: Gal(a1-3)Gal(b1-3)GlcNAc
Outline: as §1

[10] = biological target: Gal(a1-3)Gal(b1-4)[Fuc(a1-3)]GlcNAc
Outline: as §1

[11] = biological target: Gal(b1-3)GalNAc(a1-3)[Fuc(a1-2)]Gal(b1-4)GlcNAc
Outline: as §1

[12] = biological target: Gal(b1-3)GlcNAc(b1-2)Man(a1-3)[GlcNAc(b1-4)][Gal(b1-3)GlcNAc(b1-2)Man(a1-6)]Man(b1-4)GlcNAc(b1-4)GlcNAc
Outline: as §1

[13] = biological target: Gal(b1-3)GlcNAc(b1-2)[Gal(b1-3)GlcNAc(b1-6)]Man(a1-6)[Gal(b1-3)GlcNAc(b1-2)Man(a1-3)]Man(b1-4)GlcNAc(b1-4)GlcNAc
Outline: as §1

[14] = biological target: Gal(b1-3)GlcNAc(b1-3)Gal(b1-3)GlcNAc
Outline: as §1

[15] = biological target: Gal(b1-3)GlcNAc(b1-3)Gal(b1-4)GlcNAc(b1-3)Gal(b1-4)GlcNAc(b1-2)[Gal(b1-3)GlcNAc(b1-3)Gal(b1-4)GlcNAc(b1-3)Gal(b1-4)GlcNAc(b1-6)]Man(a1-6)[Gal(b1-3)GlcNAc(b1-3)Gal(b1-4)GlcNAc(b1-3)Gal(b1-4)GlcNAc(b1-2)Man(a1-3)]Man(b1-4)GlcNAc(b1-4)[Fuc(a1-6)]GlcNAc
Outline: as §1

[16] = biological target: Gal(b1-4)GlcNAc(b1-2)Man(a1-3)[Gal(b1-4)GlcNAc(b1-2)Man(a1-6)]Man(b1-4)GlcNAc(b1-4)GlcNAc
Outline: as §1

[17] = biological target: Gal(b1-4)GlcNAc(b1-3)Gal(b1-4)GlcNAc(b1-3)Gal(b1-4)GlcNAc(b1-2)Man(a1-3)[Gal(b1-4)GlcNAc(b1-3)Gal(b1-4)GlcNAc(b1-3)Gal(b1-4)GlcNAc(b1-2)Man(a1-6)]Man(b1-4)GlcNAc(b1-4)GlcNAc
Outline: as §1

[18] = biological target: Gal(b1-4)GlcNAc(b1-3)Gal(b1-4)GlcNAc(b1-3)Gal(b1-4)GlcNAc(b1-3)Gal(b1-4)GlcNAc(b1-3)Gal(b1-4)GlcNAc(b1-2)[Gal(b1-4)GlcNAc(b1-3)Gal(b1-4)GlcNAc(b1-3)Gal(b1-4)GlcNAc(b1-3)Gal(b1-4)GlcNAc(b1-3)Gal(b1-4)GlcNAc(b1-6)]Man(a1-6)[Gal(b1-4)GlcNAc(b1-3)Gal(b1-4)GlcNAc(b1-3)Gal(b1-4)GlcNAc(b1-3)Gal(b1-4)GlcNAc(b1-3)Gal(b1-4)GlcNAc(b1-2)Man(a1-3)]Man(b1-4)GlcNAc(b1-4)[Fuc(a1-6)]GlcNAc
Outline: as §1

Gal3S(b1-4)Glc6S = biological target: Gal3S(b1-4)Glc6S
Outline: as §1

Gal6S(b1-4)Glc = biological target: Gal6S(b1-4)Glc
Outline: as §1

Gal6S(b1-4)GlcNAc = biological target: Gal6S(b1-4)GlcNAc
Outline: as §1

[19] = biological target: GalNAc(b1-3)Gal(a1-4)Gal(b1-4)GlcNAc
Outline: as §1

GalNAc(b1-3)GalNAc = biological target: GalNAc(b1-3)GalNAc
Outline: as §1

[20] = biological target: GalNAc(b1-4)GlcNAc(b1-2)Man(a1-3)[GalNAc(b1-4)GlcNAc(b1-2)Man(a1-6)]Man(b1-4)GlcNAc(b1-4)GlcNAc
Outline: as §1

GalNAc3S(b1-4)GlcNAc3S = biological target: GalNAc3S(b1-4)GlcNAc3S
Outline: as §1

GlcA(b1-6)Gal = biological target: GlcA(b1-6)Gal
Outline: as §1

[21] = biological target: GlcA3S(b1-3)Gal(b1-4)GlcNAc(b1-3)Gal(b1-4)Glc
Outline: as §1

[22] = biological target: GlcNAc(b1-2)Man(a1-3)[GlcNAc(b1-2)Man(a1-6)]Man(b1-4)GlcNAc(b1-4)[Fuc(a1-6)]GlcNAc
Outline: as §1

[23] = biological target: GlcNAc(b1-2)[GlcNAc(b1-4)]Man(a1-3)[GlcNAc(b1-4)][GlcNAc(b1-2)Man(a1-6)]Man(b1-4)GlcNAc(b1-4)GlcNAc
Outline: as §1

GlcNAc(b1-3)Gal(b1-4)Glc = biological target: GlcNAc(b1-3)Gal(b1-4)Glc
Outline: as §1

[24] = biological target: GlcNAc(b1-3)Gal(b1-4)GlcNAc(b1-6)[Gal(b1-3)]GalNAc
Outline: as §1

[25] = biological target: GlcNAc(b1-4)GlcNAc(b1-4)GlcNAc(b1-4)GlcNAc(b1-4)GlcNAc(b1-4)GlcNAc
Outline: as §1

Man(b1-4)GlcNAc = biological target: Man(b1-4)GlcNAc
Outline: as §1

[26] = biological target: Neu5Ac(a2-3)Gal(b1-3)GalNAc
Outline: as §1

Neu5Ac(a2-3)Gal(b1-4)Glc = biological target: Neu5Ac(a2-3)Gal(b1-4)Glc
Outline: as §1

[27] = biological target: Neu5Ac(a2-3)Gal(b1-4)GlcNAc(b1-3)Gal(b1-3)GlcNAc
Outline: as §1

[28] = biological target: Neu5Ac(a2-3)Gal(b1-4)[Fuc(a1-3)]GlcNAc
Outline: as §1

[29] = biological target: Neu5Ac(a2-6)Gal(b1-4)GlcNAc(b1-3)Gal(b1-4)GlcNAc(b1-2)Man(a1-3)[Neu5Ac(a2-6)Gal(b1-4)GlcNAc(b1-3)Gal(b1-4)GlcNAc(b1-2)Man(a1-6)]GalNAc
Outline: as §1

[30] = biological target: Neu5Ac(a2-8)Neu5Ac(a2-8)Neu5Ac
Outline: as §1

[31] = biological target: Neu5Ac(a2-8)Neu5Gc(a2-3)Gal(b1-4)GlcNAc
Outline: as §1

Neu5Gc(a2-6)GalNAc = biological target: Neu5Gc(a2-6)GalNAc
Outline: as §1

B1: Sebin2 (Coprinopsis cinerea), A8PE78 (protein)
chain: MTTPFYAYCHNVQDDNTWRLGLVFANRSTADEWWRAISEATSSIPITKSITRVTPQYYTHDIRVWNMYNFFVDGNIKSISDKFRGRLFITLEYDRSGRGVSVFPPLHIVDHVSGNWYYIRSKTAPHLFWFYDETRNAIYASKEKRTRFKVSIRNPSPQTPKDAIMINSDDVVIHIKESLYVGVDSYLGHIIPTRAYRTFKFGELEGGAIAGIEVAENAEERCSSTFDGASLYFVGPDSSSPGEPWELV
glycan array binding signal (z-score) [1]: 0.911 | glycan array binding signal (z-score) [2]: -0.146 | glycan array binding signal (z-score) [3]: 0.019 | glycan array binding signal (z-score) [4]: -0.116 | glycan array binding signal (z-score) [5]: 4.59 | glycan array binding signal (z-score) [6]: -0.033 | glycan array binding signal (z-score) [7]: 0.273 | glycan array binding signal (z-score) [8]: 1.49 | glycan array binding signal (z-score) [9]: 0.281 | glycan array binding signal (z-score) (Fuc(a1-4)GlcNAc): 4.58 | glycan array binding signal (z-score) (Gal(a1-3)Gal(b1-3)GlcNAc): 1.62 | glycan array binding signal (z-score) [10]: -0.524 | glycan array binding signal (z-score) [11]: -0.521 | glycan array binding signal (z-score) [12]: -0.222 | glycan array binding signal (z-score) [13]: 1.02 | glycan array binding signal (z-score) [14]: -0.397 | glycan array binding signal (z-score) [15]: 0.29 | glycan array binding signal (z-score) [16]: 0.112 | glycan array binding signal (z-score) [17]: -0.131 | glycan array binding signal (z-score) [18]: 0.421 | glycan array binding signal (z-score) (Gal3S(b1-4)Glc6S): 0.515 | glycan array binding signal (z-score) (Gal6S(b1-4)Glc): -0.355 | glycan array binding signal (z-score) (Gal6S(b1-4)GlcNAc): -0.138 | glycan array binding signal (z-score) [19]: -0.059 | glycan array binding signal (z-score) (GalNAc(b1-3)GalNAc): -0.129 | glycan array binding signal (z-score) [20]: -0.25 | glycan array binding signal (z-score) (GalNAc3S(b1-4)GlcNAc3S): 0.462 | glycan array binding signal (z-score) (GlcA(b1-6)Gal): 1.12 | glycan array binding signal (z-score) [21]: 1.64 | glycan array binding signal (z-score) [22]: -0.213 | glycan array binding signal (z-score) [23]: 2.76 | glycan array binding signal (z-score) (GlcNAc(b1-3)Gal(b1-4)Glc): -0.04 | glycan array binding signal (z-score) [24]: -0.253 | glycan array binding signal (z-score) [25]: -0.328 | glycan array binding signal (z-score) (Man(b1-4)GlcNAc): -0.209 | glycan array binding signal (z-score) [26]: 6.35 | glycan array binding signal (z-score) (Neu5Ac(a2-3)Gal(b1-4)Glc): 8.35 | glycan array binding signal (z-score) [27]: 0.2 | glycan array binding signal (z-score) [28]: -0.437 | glycan array binding signal (z-score) [29]: -0.35 | glycan array binding signal (z-score) [30]: 0.72 | glycan array binding signal (z-score) [31]: -0.304 | glycan array binding signal (z-score) (Neu5Gc(a2-6)GalNAc): -0.242
